# Test results published in PubChem BioAssay (NCI).
# “And” between values parts separate entries of the source, which are not always exact repeats. Equal entries are not always repeated. The panel holds about 83,000 compounds, 20% with a hit somewhere; the sample as a whole holds those more often.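 Treatment: one concentration, 48 hours, 96-well format. Scoring: percent growth, with anything below 10 considered active.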 The source made the active and inactive calls.
# Tests used:
# Assay in all cases: NCI-60 one-dose screen, 48 h (100 = growth as untreated, 0 = no growth, -100 = all killed)
# Settings in all cases: 10 µM unless noted
# NCI-H23 lung = test system: NCI-H23 lung
# NCI-H226 lung = test system: NCI-H226 lung
# NCI-H322M lung = test system: NCI-H322M lung
# HOP-62 NSCLC = test system: HOP-62 NSCLC
# NCI-H460 lung = test system: NCI-H460 lung
# HOP-92 NSCLC = test system: HOP-92 NSCLC
# NCI-H522 lung = test system: NCI-H522 lung
# A549/ATCC NSCLC = test system: A549/ATCC NSCLC
# 786-0 renal = test system: 786-0 renal
# COLO 205 colon = test system: COLO 205 colon
# DU-145 prostate = test system: DU-145 prostate
# K-562 leukemia = test system: K-562 leukemia
# MALME-3M melanoma = test system: MALME-3M melanoma
# MDA-MB-231 breast = test system: MDA-MB-231 breast
# RXF 393 renal = test system: RXF 393 renal
# SF-268 CNS = test system: SF-268 CNS
# SF-295 CNS = test system: SF-295 CNS
# SF-539 CNS = test system: SF-539 CNS
# UACC-257 melanoma = test system: UACC-257 melanoma
# M14 melanoma = test system: M14 melanoma
Compound,growth (NCI-H23 lung),growth (NCI-H226 lung),growth (NCI-H322M lung),growth (HOP-62 NSCLC),growth (NCI-H460 lung),growth (HOP-92 NSCLC),growth (NCI-H522 lung),growth (A549/ATCC NSCLC),growth (786-0 renal),growth (COLO 205 colon),growth (DU-145 prostate),growth (K-562 leukemia),growth (MALME-3M melanoma),growth (MDA-MB-231 breast),growth (RXF 393 renal),growth (SF-268 CNS),growth (SF-295 CNS),growth (SF-539 CNS),growth (UACC-257 melanoma),growth (M14 melanoma)
CCC(C)NC(=O)c1ccccc1C (stereo not given),91.7% (inactive),93.6% (inactive),97.7% (inactive),92.1% (inactive),102% (inactive),84.5% (inactive),94.2% (inactive),100% (inactive),95.7% (inactive),103% (inactive),106% (inactive),129% (inactive),77.7% (inactive),104% (inactive),96% (inactive),101% (inactive),100% (inactive),96.6% (inactive),100% (inactive),95.3% (inactive)
COc1ccc(CCN=Cc2ccc(Cl)cc2)cc1OC,100% (inactive),112% (inactive),106% (inactive),107% (inactive),113% (inactive),89.6% (inactive),94.8% (inactive),108% (inactive),108% (inactive),108% (inactive),106% (inactive),122% (inactive),135% (inactive),109% (inactive),177% (inactive),99.5% (inactive),121% (inactive),111% (inactive),109% (inactive),111% (inactive)
COC(=O)c1nc(=S)[nH]c(C(=O)OC)c1C(=O)c1ccc(OC)cc1,97.4% (inactive),90.7% (inactive),104% (inactive),123% (inactive),114% (inactive),95.9% (inactive),101% (inactive),118% (inactive),113% (inactive),117% (inactive),117% (inactive),106% (inactive),97.5% (inactive),100% (inactive),108% (inactive),112% (inactive),99.6% (inactive),99.3% (inactive),109% (inactive),108% (inactive)
COC(=O)c1cc(C(=O)OC)cc([N+](=O)[O-])c1,105% (inactive),108% (inactive),117% (inactive),94.8% (inactive),113% (inactive),105% (inactive),90.6% (inactive),87.7% (inactive),92.9% (inactive),101% (inactive),113% (inactive),99.7% (inactive),113% (inactive),112% (inactive),118% (inactive),108% (inactive),111% (inactive),97.4% (inactive),82.7% (inactive),106% (inactive)
O=C(c1ccncc1)c1c(Cc2ccccc2)ccc2ccccc12,55.2% (inactive),82.5% (inactive),74.2% (inactive),95.1% (inactive),89.8% (inactive),82% (inactive),27.8% (inactive),72.2% (inactive),104% (inactive),87% (inactive),99.2% (inactive),101% (inactive),32.3% (inactive),70.2% (inactive),84% (inactive),117% (inactive),83.6% (inactive),95.3% (inactive),-14.4% (active),108% (inactive)
c1ccc2c[n+](Cc3ccc4ccccc4n3)ccc2c1,69.1% (inactive),85.8% (inactive),104% (inactive),80.1% (inactive),88.4% (inactive),56% (inactive),84.9% (inactive),65.5% (inactive),95.3% (inactive),46.5% (inactive),99.8% (inactive),63.8% (inactive),75.7% (inactive),89.4% (inactive),91% (inactive),85.7% (inactive),91.4% (inactive),82.5% (inactive),56% (inactive),72.3% (inactive)
CC(=O)/C(N=Nc1ccc(S(=O)(=O)c2ccc(N=N/C(C(C)=O)=C(/C)O)cc2)cc1)=C(\C)O,97.6% (inactive),114% (inactive),106% (inactive),103% (inactive),93.2% (inactive),90.3% (inactive),105% (inactive),105% (inactive),112% (inactive),113% (inactive),104% (inactive),111% (inactive),106% (inactive),113% (inactive),165% (inactive),101% (inactive),118% (inactive),112% (inactive),109% (inactive),105% (inactive)
CCOP(C)(=O)/C(Cc1ccc(OC)c(OC)c1)=N\O (stereo not given),97.1% (inactive),96% (inactive),90.5% (inactive),98.7% (inactive),105% (inactive),100% (inactive),102% (inactive),108% (inactive),103% (inactive),112% (inactive),116% (inactive),101% (inactive),98.5% (inactive),109% (inactive),113% (inactive),102% (inactive),100% (inactive),100% (inactive),113% (inactive),108% (inactive)
CC(=O)Oc1ccc(C2(c3ccc(OC(C)=O)cc3)C(=O)Nc3ccccc32)cc1,41.5% (inactive) and 54.4% (inactive),76.3% (inactive) and 82.9% (inactive),33.1% (inactive) and 33.7% (inactive),109% (inactive) and 93.1% (inactive),104% (inactive),68.4% (inactive) and 44.2% (inactive),95.7% (inactive) and 83.2% (inactive),96.1% (inactive) and 98% (inactive),107% (inactive) and 93% (inactive),4.98% (active) and 17.2% (inactive),89% (inactive) and 89.9% (inactive),78.9% (inactive) and 93.8% (inactive),128% (inactive) and 97.8% (inactive),95.4% (inactive) and 87.4% (inactive),66.4% (inactive) and 76.9% (inactive),96.7% (inactive) and 100% (inactive),71.8% (inactive) and 86.3% (inactive),97.2% (inactive) and 92.2% (inactive),110% (inactive) and 114% (inactive),112% (inactive) and 99.4% (inactive)
Cc1cc(=NO)cc(C)n1O,109% (inactive),114% (inactive),94.3% (inactive),100% (inactive),107% (inactive),111% (inactive),120% (inactive),113% (inactive),107% (inactive),113% (inactive),101% (inactive),96.8% (inactive),112% (inactive),118% (inactive),123% (inactive),99.2% (inactive),94.4% (inactive),104% (inactive),112% (inactive),108% (inactive)
CC(=O)c1cc2ccccc2o1,97.9% (inactive),107% (inactive),110% (inactive),99.7% (inactive),108% (inactive),106% (inactive),84.1% (inactive),104% (inactive),94.1% (inactive),114% (inactive),112% (inactive),97.9% (inactive),107% (inactive),99.9% (inactive),119% (inactive),106% (inactive),103% (inactive),89% (inactive),114% (inactive),99.5% (inactive)
COc1ccc2oc3cc(NCCN(C)C)ccc3c(=O)c2c1,112% (inactive) and 83% (inactive),109% (inactive) and 102% (inactive),76.5% (inactive),88.2% (inactive) and 54.1% (inactive),97.7% (inactive) and 61.7% (inactive),88.2% (inactive) and 82.1% (inactive),65.7% (inactive),95.2% (inactive) and 73.8% (inactive),103% (inactive) and 76.9% (inactive),84.3% (inactive) and 47.7% (inactive),108% (inactive) and 76.6% (inactive),66.7% (inactive) and 43.2% (inactive),94.8% (inactive) and 81.7% (inactive),83.5% (inactive) and 73.6% (inactive),107% (inactive) and 92.5% (inactive),104% (inactive) and 82.7% (inactive),54.7% (inactive) and 72.1% (inactive),80.7% (inactive) and 84.2% (inactive),86.9% (inactive),96.5% (inactive) and 76.7% (inactive)
